# Pol eta inh-1 = blocks human DNA polymerase eta activity; Q9Y253; recombinant Pol eta, fluorescent DNA replication assay; Potency, µM (titrated, usually from 114 µM), for the others: top-dose activity change, negative = inhibition, actives largely listed as inhibitors; hit rate 1.2% among 390,000; AID 588591; further: potency means the concentration at half of the fitted maximal effect; on the % scale 0 is the no-effect control and ±100 the full control effect
#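 Pol eta at 10 nM preincubated with compounds 15 min at room temperature; reaction started with fluorescent substrate (50 nM final) and read kinetically at 0 and 10 min.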
# PI5P4K alpha inh = blocks human PI5P4K alpha kinase activity | P48426 | PI5P4Kalpha enzyme, ADP-Glo luminescence, 60 min; hits give low values | max response, % | hit rate 1.2% among 330,000 | AID 652105; active means max response of -50% or lower; inconclusive means between -30% and -50%; inactive means -30% or higher; further: value at the top dose of about 77 µM; on the % scale 0 is the no-effect control and ±100 the full control effect
#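 ADP-Glo luminescence end-point read after a 60 min room-temperature kinase reaction of PI5P4Kalpha plus substrate, initiated with ATP at 5 microM final. Buffer: 0.038 M HEPES pH 7.4, EGTA, 0.1% CHAPS, 5% DMSO.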
# Pol beta inh = DNA polymerase beta (human) inhibition | P06746 | Pol beta primer extension/strand displacement, fluorescence kinetic | Potency, µM (titrated, usually from 114 µM), for the others: at the top dose activity change, negative = inhibition, usual class: inhibitors | hit rate 1.3% among 340,000 | AID 485314; further: potency means the concentration at half of the fitted maximal effect; on the % scale 0 is the no-effect control and ±100 the full control effect
#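 Pol beta (10 nM) and compounds were preincubated 15 min at room temperature, then 50 nM substrate (final) started primer extension/strand displacement. Reads were taken at 0 and 10 min; concentration-response data were fitted to a four-parameter Hill equation.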
# Pol kappa inh-1 = blocks human DNA polymerase kappa activity | Q9UBT6 | purified Pol kappa, fluorescent DNA synthesis assay, 10 min | Potency, µM (top dose mostly 107 µM), without a hit: top-dose activity, negative = inhibition, most hits filed as inhibitors | hit rate 0.53% among 400,000; further: potency means the concentration at half of the fitted maximal effect; on the % scale 0 is the no-effect control and ±100 the full control effect
# Target sequence (Q9UBT6 whole entry, looked up): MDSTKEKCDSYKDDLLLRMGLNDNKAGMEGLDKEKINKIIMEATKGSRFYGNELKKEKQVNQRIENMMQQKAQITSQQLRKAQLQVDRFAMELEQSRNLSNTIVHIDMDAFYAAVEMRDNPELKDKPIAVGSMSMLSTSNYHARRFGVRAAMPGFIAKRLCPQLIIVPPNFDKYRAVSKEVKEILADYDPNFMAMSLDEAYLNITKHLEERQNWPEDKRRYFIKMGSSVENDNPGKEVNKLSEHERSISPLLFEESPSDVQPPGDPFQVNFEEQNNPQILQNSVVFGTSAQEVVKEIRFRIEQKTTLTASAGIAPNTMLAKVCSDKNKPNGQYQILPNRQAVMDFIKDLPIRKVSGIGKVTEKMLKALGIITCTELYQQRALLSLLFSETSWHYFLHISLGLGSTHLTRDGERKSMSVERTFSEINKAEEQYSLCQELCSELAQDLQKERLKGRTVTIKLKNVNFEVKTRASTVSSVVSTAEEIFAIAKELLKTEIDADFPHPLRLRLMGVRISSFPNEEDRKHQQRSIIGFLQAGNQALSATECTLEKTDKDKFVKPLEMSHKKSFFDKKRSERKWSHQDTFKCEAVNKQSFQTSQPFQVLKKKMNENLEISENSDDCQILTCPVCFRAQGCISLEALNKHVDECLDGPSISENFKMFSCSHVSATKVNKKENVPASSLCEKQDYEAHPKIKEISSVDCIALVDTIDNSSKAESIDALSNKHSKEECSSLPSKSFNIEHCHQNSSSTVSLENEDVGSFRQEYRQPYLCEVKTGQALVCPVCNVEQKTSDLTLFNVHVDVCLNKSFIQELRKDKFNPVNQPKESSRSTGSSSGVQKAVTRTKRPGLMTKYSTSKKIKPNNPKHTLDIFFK
#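 Inhibition of 10 nM Pol kappa is measured by a fluorescent read-out at 0 and 10 min following addition of 50 nM substrate (final), with a 15-min room-temperature compound preincubation.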
# Pol iota inh = blocks human DNA polymerase iota activity | Q9UNA4 | AID 588590 | Pol iota fluorescent replication assay, 10 min | hit rate 1% among 390,000 | Potency, µM (top dose mostly 115 µM), for the others: top-dose activity, negative = inhibition, usual class: inhibitors; further: potency means the concentration at half of the fitted maximal effect
#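 Fluorescent replication assay read twice, at 0 min and 10 min after adding 50 nM (final) substrate. Enzyme (10 nM) and compounds were first incubated 15 min at room temperature; enzyme-free buffer wells were negative controls.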
# WRN inhibitor = WRN helicase (human) inhibition. Potency, µM (doses to about 114 µM), for inactives: top-dose activity change, negative = inhibition, hits mostly inhibitors. WRN helicase unwinding, fluorescent forked duplex, kinetic. hit rate 0.46% among 360,000. Q14191; further: potency means the concentration at half of the fitted maximal effect; on the % scale 0 is the no-effect control and ±100 the full control effect; nearly all actives have a fitted effect of over 55% in size
#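 Kinetic red-fluorescence monitoring (525/598 nm) tracks WRN helicase activity after 100 nM fluorophore-quencher forked duplex and 2 mM ATP are added to 20 nM enzyme pretreated 15 min at room temperature with compound.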
# PGK validate = blocks T. brucei phosphoglycerate kinase; Potency, µM (series often up to 57.5 µM), without a hit: at the highest dose activity change, negative = inhibition, actives largely listed as inhibitors; TbPGK coupled GAPDH assay, Kinase-Glo luminescence; hit rate 79% among 500; shares compounds with Pol kappa inh-1; further: potency means the concentration at half of the fitted maximal effect; on the % scale 0 is the no-effect control and ±100 the full control effect; nearly all actives have a fitted effect of over 65% in size
# Pol iota confirm = Human Pol iota inhibitor confirmatory assay; shares compounds with Pol kappa inh-1; Pol iota primer extension, TAMRA/BHQ fluorescence; Potency, µM, actives largely listed as inhibitors; hit rate 77% among 1,500; AID 720496; further: potency means the concentration at half of the fitted maximal effect
# GALK inh confirm = confirmation of human galactokinase (GALK) inhibitors; shares compounds with Pol eta inh-1; AID 2015; hit rate 70% among 150; purified GALK, Kinase-Glo ATP depletion luminescence; Potency, µM (highest dose often 115 µM), without a hit: top-dose activity, negative = inhibition, most hits filed as inhibitors
# GALK redox cs = generates H2O2 by redox cycling, flagging GALK artifacts; shares compounds with Pol eta inh-1; AID 2035; hit rate 40% among 150; Potency, µM (titrated, usually from 115 µM), for inactives: at the highest dose activity change, negative = H2O2 signal, hits mostly inhibitors; Phenol red-HRP H2O2 redox cycling, absorbance 600 nm
# HEK293 tox = HEK-293 cytotoxicity, GALK inhibitor secondary. shares compounds with Pol eta inh-1. HEK-293 viability, ATP luminescence (CellTiter-Glo), 24/48 h. hit rate 10% among 170. Potency, µM (series often up to 46.1 µM), without a hit: top-dose activity change, negative = cytotoxicity, hits mostly inhibitors; further: potency means the concentration at half of the fitted maximal effect; on the % scale 0 is the no-effect control and ±100 the full control effect
# Pol kappa inh-2 = Pol kappa (human) inhibition, cherry-pick confirmation | shares compounds with Pol eta inh-1 | purified Pol-kappa, fluorescent strand-displacement substrate | Potency, µM, actives largely listed as inhibitors | hit rate 76% among 920 | AID 720501; further: potency means the concentration at half of the fitted maximal effect
# Pol eta inh-2 = Pol eta (human) inhibition, cherry-pick confirmation | shares compounds with Pol eta inh-1 | Pol eta primer extension, TAMRA/BHQ fluorescence, 10 min | Potency, µM, most hits filed as inhibitors | hit rate 64% among 2,600 | AID 720502; further: potency means the concentration at half of the fitted maximal effect
# The depositor's hits bear a star; ? = inconclusive; · = no result given; [ ] = remark or other dose. The list is not random: actives were taken first. Their share in the collection is about 2.8%. Unless noted, the call rests on the fitted dose curve; in most records, active means well fitted curve in the direction sought with a large enough effect; inconclusive means small, poorly fitted or top-dose-only effect, or another doubt; inactive means no such curve, though single readings can be large; an effect the other way counts as inactive or inconclusive.
SMILES,Pol eta inh-1,PI5P4K alpha inh,Pol beta inh,Pol kappa inh-1,Pol iota inh,WRN inhibitor,PGK validate,Pol iota confirm,Pol kappa inh-2,Pol eta inh-2,others
Oc1ccc(C[C@H]2CNCCN2CCc2cccc3ccccc23)cc1,-10%,2,·,-14%,?,4%,?,·,·,·,
COc1ccc(NCc2ccccc2-c2nnc(-c3ccccc3)o2)cc1Cl,-8%,·,3%,-19%,7%,·,·,·,·,·,
O=C(O)c1ccc(COc2ccc3ccccc3c2/C=C2/NC(=O)N(Cc3ccc(F)cc3)C2=O)cc1,32µM*,5,22µM*,?,-4%,79µM*,·,?,38*,?,
COC(=O)c1cc(C)nc2c1C(=O)C(=O)C=C2N1CCOCC1,4.5µM*,-15,-8%,-10%,1.3µM*,?,4.6µM*,6*,·,5.4*,GALK inh confirm=5.3µM*;GALK redox cs=2.7µM*;HEK293 tox=8.9µM*
C[C@H]1CN([C@@H](C)CO)C(=O)c2cc(C3=CCCC3)cnc2O[C@@H]1CN(C)C(=O)c1ccncc1,-4%,-10,·,·,·,6%,·,·,·,·,
C=CCc1cccc2cc(C(=O)Nc3ccc(S(=O)(=O)Nc4nnc(CC)s4)cc3)c(=O)oc12,10µM*,3,-1%,-14%,8.9µM*,-32%,·,?,38*,30*,
CN(C)c1ccc(N=Nc2nc3ccccc3n2C)cc1,-15%,-59*,-27%,-2%,29%,-16%,4.6µM*,·,·,·,
O=C1C=C(O)c2c(O)cc(O)c(O)c2C1=O,1.6µM*,-68*,·,2µM*,3.5µM*,?,8.2µM*,3.8*,·,21*,
C[n+]1cccc2cccc([O-])c21,22µM*,-29,28µM*,?,1.6µM*,-15%[11.6 µM],·,24*,·,43*,GALK inh confirm=24µM*;GALK redox cs=12µM*;HEK293 tox=5%
C=C(C)C(=O)Nc1cccc(C2=NOC3(C2)C[C@@H](C(N)=O)N(C(=O)/C=C/C=C/C)C3)c1 (stereo partly drawn),3.2µM*,-50*,2.5µM*,28µM*,22µM*,?,0.73µM*,?,·,17*,
Cc1cc(=O)oc2cc(NC(=O)COc3ccccc3[N+](=O)[O-])ccc12,?,-12,·,-19%,?,-35%[11.6 µM],·,?,·,·,
CCOc1ccc(Nc2ccc(N)c(S(=O)(=O)O)c2)cc1,11µM*,-60*,·,32µM*,11µM*,?,·,75*,75*,38*,

# Source: PubChem BioAssay (National Center for Advancing Translational Sciences (NCATS))
